Compound activity as filed in PubChem BioAssay.
Rows were chosen to be rich in hits. Some 6.6% of all compounds tested hit in one or more screens of this group.
HT1080NT lethal: kills 2HG-producing HT-1080-NT fibrosarcoma cells | Potency, µM (series often up to 46.1 µM), for the others: at the highest dose activity, negative = less viability, hits mostly cytotoxic | 360,000 tested, 1.6% active | HT-1080-NT fibrosarcoma viability, CellTiter-Glo ATP luminescence, 48 h;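 also: NT is the 2HG producing partner of a matched IDH1 knockdown line; 0% = DMSO-treated cells and -100% = media-only wells without cells; nearly all actives have a fitted effect of over 55% in size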
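Read-out is CellTiter-Glo luminescence after 10 minutes at room temperature, following 48 hours' compound treatment of HT-1080-NT cells (750 cells/well, RPMI, 5% FBS, 37 degrees C).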
TGFb SMAD3 inh: blocks TGF-b signaling; HepG2 CAGA-GFP TGF-b/SMAD3 reporter, GFP fluorescence, 18 h; TGF-beta stimulated, 500 pg/mL final; Potency, µM (highest dose often 46.1 µM), without a hit: top-dose activity, negative = inhibition, most hits filed as inhibitors; 410,000 tested, 1.2% active; AID 588855; also: % is scaled to controls: 0 for no effect and ±100 for the full control effect; nearly all actives have a fitted effect of over 65% in size
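Smad-responsive CAGA-GFP expression was quantified in HEPG2 cells exposed to compounds and 500 pg/mL final TGF-beta for 18 h at 37 degrees C; unstimulated wells defined full inhibition.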
KB-3-1 cytotox: KB-3-1 parental cell cytotoxicity; KB-3-1 viability, CellTiter-Glo ATP luminescence, 72 h; Potency, µM (highest dose often 46.1 µM), actives largely listed as cytotoxic; 400,000 tested, 1.4% active; also: % is scaled to controls: 0 for no effect and ±100 for the full control effect; nearly all actives have a fitted effect of over 60% in size
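Using CellTiter-Glo luminescence, growth of non-resistant KB-3-1 adenocarcinoma cells is assessed 72 h after pin-tool compound addition at 37 °C. Normalized responses across the concentration series yield fitted curves.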
HepG2 tox-1: kills HepG2 cells in TGF-b inhibitor counter-screen; HepG2 CAGA-GFP viability, ATP luminescence, 18 h; Potency, µM (doses to about 46.1 µM), without a hit: at the top dose activity change, negative = cytotoxicity, hits mostly cytotoxic; 410,000 tested, 0.76% active; AID 588856
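CellTiter-Glo luminescence gave cytotoxicity after 18 hours at 37 degrees C. The cells were HepG2 CAGA-GFP in 1% FBS DMEM, stimulated with 500 pg/mL TGF-beta after compound addition. %Activity was normalised to no-cell wells (complete cell-killing) and DMSO (no toxicity), and curves were fitted and classified.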
HT1080 IDH1KD tx: HT-1080 IDH1 knockdown cell toxicity (counter line); HT-1080 IDH1 knockdown viability, ATP luminescence, 48 h; Potency, µM (top dose mostly 46.1 µM), for the others: at the top dose activity, negative = toxicity, hits mostly cytotoxic; 360,000 tested, 2% active;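 also: 0% = DMSO wells and -100% = cell-free medium wells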
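Knockdown cells (IDH1KD HT-1080) received compounds 2 h after plating at 750 cells/well and were kept 48 h at 37 °C in 5% FBS RPMI. A CellTiter-Glo luminescence read gave % activity for curve fitting.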
KB-V1 MDR tox: kills drug-selected multidrug resistant KB-V1 cells. KB-V1 MDR cells viability, CellTiter-Glo, 72 h. Potency, µM (top dose mostly 46.1 µM), most hits filed as cytotoxic. 400,000 tested, 3.4% active. AID 1347076; also: % is scaled to controls: 0 for no effect and ±100 for the full control effect; nearly all actives have a fitted effect of over 60% in size
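KB-V1, DMEM (no phenol red) + 10% FBS; cpd pin-transferred, titration series; 72 h, 37 degrees C; CellTiter-Glo, luminescence. Data normalized, curve-fit.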
TGFb CAGA inh: TGF-b pathway inhibition, cherry-pick retest. AID 720534. Potency, µM (titrated, usually from 46.1 µM), without a hit: at the highest dose activity, negative = inhibition, hits mostly inhibitors. HepG2 CAGA-GFP TGF-b reporter, GFP fluorescence, 18 h; cells stimulated with TGF-beta, 500 pg/mL. shares compounds with TGFb SMAD3 inh. 1,600 tested, 63% active; also: % is scaled to controls: 0 for no effect and ±100 for the full control effect; nearly all actives have a fitted effect of over 65% in size
HepG2 tox-2: counter-screen for TGF-b inhibitors: cytotoxicity in HepG2 cells; shares compounds with TGFb SMAD3 inh; HepG2 CAGA-GFP viability, ATP luminescence, 18 h; cells stimulated with TGF-beta, 500 pg/mL; Potency, µM (titrated, usually from 46.1 µM), without a hit: top-dose activity, negative = cytotoxicity, most hits filed as inhibitors; 1,600 tested, 27% active; AID 720535; also: % is scaled to controls: 0 for no effect and ±100 for the full control effect; nearly all actives have a fitted effect of over 70% in size
TGFb CCL64 inh: TGF-b inhibition, CCL64 orthogonal assay. Potency, µM (titrated, usually from 46.1 µM), for the others: at the highest dose activity, negative = inhibition, most hits filed as inhibitors. CCL64 CAGA-GFP reporter, TGF-b stimulated, GFP fluorescence, 18 h. shares compounds with TGFb SMAD3 inh. 1,600 tested, 41% active. AID 720536; also: nearly all actives have a fitted effect of over 65% in size
COP TGFb inh: validation of TGF-b inhibitors in HepG2 COP promoter reporter | shares compounds with TGFb SMAD3 inh | HepG2 COP-GFP TGF-b reporter, GFP fluorescence, 18 h; cells stimulated by added recombinant TGF-beta | Potency, µM (series often up to 46.1 µM), for inactives: at the top dose activity, negative = inhibition, usual class: inhibitors | 1,600 tested, 3% active | AID 720537; also: nearly all actives have a fitted effect of over 70% in size
* hit, by the source's call; i = inactive; ? = inconclusive; . = no result shown; ! = not active in a repeat. Calls follow the shape of the dose curve; as a rule, active = well fitted curve in the direction sought with a large enough effect; inconclusive = small, poorly fitted or top-dose-only effect, or another doubt; inactive = no such curve, though single readings can be large; an effect the other way counts as inactive or inconclusive. Potency is read from the fitted curve at half-maximal effect.

SMILES	HT1080NT lethal	TGFb SMAD3 inh	KB-3-1 cytotox	HepG2 tox-1	HT1080 IDH1KD tx	KB-V1 MDR tox	TGFb CAGA inh	HepG2 tox-2	TGFb CCL64 inh	COP TGFb inh
CC1=C(C(=O)Nc2cccc(F)c2)C(c2ccsc2)C2=C(CC(C)(C)CC2=O)N1 (stereo not drawn)	?	10µM*	2.91µM*	-2.5%	2.06µM*	14.6µM*	?	-9.9%	-22.4%	-9.8%
O=C(Nc1csc([N+](=O)[O-])c1)Nc1ccccc1Cl	?	12.6µM*	i	-56.8%	?	?	16.4µM*	?	?	48.0%
COC(=O)N/N=C/c1cn(CCOc2ccccc2)c2ccccc12	-9.2%	?	?	-6.0%	-14.9%	i	7.31µM*	3.26µM*	-4.9%	19.2%
O=C(Nc1cccc2ccccc12)c1ccc([N+](=O)[O-])s1	?	8.91µM*	i	11.2µM*	?	i	16.4µM*	25.9µM*	?	50.2%
CN(CCc1ccccc1)C(=O)c1cccc(NC(=O)Cc2cccc([N+](=O)[O-])c2)c1	-0.5%	7.08µM*	i	-18.4%	-6.8%	i	?	-22.8%	-2.4%	15.9%
CCC(C)NCCCOc1cc(Cl)ccc1Cl (stereo not drawn)	-18.7%	24.5%	i	-8.7%	-27.7%	i	.	.	.	.
C=CCNCCOc1c(C)cc(C)cc1Cl	3.7%	2.4%	i	-2.1%	-4.8%	i	.	.	.	.
CC(C)Oc1ccc(CNC(=O)C2=Cc3ccccc3OC2)cc1	.	?	i	-38.3%	.	i	.	.	.	.
CC(=O)c1ccc(NC(=O)C(Cc2ccccc2)NS(=O)(=O)c2ccc3c(c2)CCC(=O)N3)cc1 (stereo not drawn)	.	?	i	3.8%	.	i	.	.	.	.
N#Cc1sc2nccc(Nc3ccccc3)c2c1N	-23.7%	4.47µM*	i	-19.2%	-22.7%	i	8.2µM*	10.2%	9.9%	-2.5%
Cc1ccc(NC(=O)CSc2nnc(-c3ccccc3C)o2)cc1C	22.5%	-1.1%	i	-31.1%	4.1%	i	.	.	.	.
Cc1ccc(-n2c(=O)c3c(c4cc(C)ccc4n3C)n(CC(=O)Nc3ccc(F)cc3)c2=O)cc1	.	?	i	-0.3%	.	?	.	.	.	.
CN1CCc2c(sc(NC(=O)c3ccc([N+](=O)[O-])o3)c2C(N)=O)C1	6.51µM*	1.78µM*	?	-94.5%	0.581µM*	?	0.581µM*	2.31µM*	?	-80.4%
COc1cc(/C=C(\C#N)C(=O)Nc2ccc(C)cc2)ccc1OCc1cc(=O)n2nc(C)sc2n1	.	-4.5%	i	-3.5%	.	?	.	.	.	.
COc1ccc(/C(C)=N/Nc2nc3ccccc3nc2C)cc1	?	7.94µM*	14.6µM*	-40.7%	?	i	?	-1.4%	-13.5%	12.5%
O=C(Cc1cccc(NC(=O)C2CCCN(C(=O)C3CCCCC3)C2)c1)Nc1cccc(C(=O)N2CCCC2)c1 (stereo not drawn)	0.0%	?	i	-15.8%	2.2%	i	?	-7.8%	-23.6%	-4.8%
CCOC(=O)C1CCN(C(=O)c2cc3c(C)cc(C)cc3[nH]2)CC1	?	2.6%	i	1.7%	11.0%	?	.	.	.	.
Cc1cn(C2CCCO2)c(=O)nc1N (stereo not drawn)	16.8%	9.5%	i	3.0%	25.7%	?	.	.	.	.
Cc1ccccc1CS(=O)(=O)c1ncc(Cl)c(C(=O)Nc2ccc(F)cc2)n1	?	10µM*	i	22.4µM*	?	i	?	?	3.66µM*	?
O=C(Oc1c(Cl)cc(Cl)c2cccnc12)c1cccs1	20.6µM*	3.55µM*	?	-2.7%	20.6µM*	?	20.6µM*	?	?	5.1%
Cc1ccc(NCCCn2cnc3c(OCc4ccccc4)ncnc32)cc1C	-20.6%	17.8µM*	i	-24.5%	-27.3%	i	6.51µM*	?	?	66.6%
COc1cccc(N2CC(NC(=O)CCCc3ccccc3)CC2=O)c1 (stereo not drawn)	.	2.8%	.	3.8%	.	.	.	.	.	.
Cc1cc(NC(=O)CS(=O)(=O)c2cn(Cc3cccc(Br)c3)c3ccccc23)no1	?	10µM*	i	-9.7%	20.6µM*	i	11.6µM*	-14.8%	?	31.3%
CC(NC(=O)c1ccc2c(c1)N(Cc1ccc(Cl)cc1)C(=O)c1ccccc1S2=O)c1ccccc1 (stereo not drawn)	.	?	i	-4.3%	.	i	.	.	.	.
COc1ccc2c(c1)/C(=C\c1cccc(/C=C3/C(=O)Nc4ccc(OC)cc43)n1)C(=O)N2	2.91µM*	1.26µM*	1.84µM*	-37.0%	3.26µM*	i	2.91µM*	2.59µM*	1.46µM*	48.7%
COc1ccc(NC(=O)[C@@H]2CC=C[C@@H]3CCN(Cc4ccc(Cl)c(Cl)c4)C(=O)[C@@H]32)cc1	-29.9%	12.6µM*	?	-22.6%	?	23.1µM*!	2.91µM*	-21.8%	29.1µM*	28.7%
